Measured values as given in PubChem BioAssay AID1159580 (chemical genetic matrix, 2015).
Out of some 5,500 compounds screened, about 2,000 (36%) were called active. Inconclusive results (about 18%) are left out. No stated cut-off is given here; in the data, active means normalized growth mostly below about 0.91 (no sharp cut-off); inconclusive means no clear call, values can overlap the other calls; inactive means mostly above about 0.92. Some of the results follow.

Assay: chemical genetic growth profiling, strain panel (AID 1159580);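 further: tested at 20 µM; growth read once vehicle control cultures reached saturation at 30 °C; 1 = growth at the plate median or of vehicle wells; lower values mean less growth of the strain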
Conditions: S. cerevisiae deletion strains, growth OD
[1] = locus YBR229C, strain ROT2, hits give low values
[2] = locus YDL101C, strain DUN1, hits give low values
[3] = locus YDR150W, strain NUM1, hits give low values
[4] = locus YEL061C, strain CIN8, hits give low values
[5] = locus YHR030C, strain SLT2, hits give low values
[6] = locus YJR043C, strain POL32, hits give low values
[7] = locus YKL190W, strain CNB1, hits give low values
[8] = locus YLR039C, strain RIC1, hits give low values
[9] = locus YLR262C, strain YPT6, hits give low values
[10] = locus YMR263W, strain SAP30, hits give low values
[11] = locus YMR307W, strain GAS1, hits give low values

Measured: normalized growth

O=C(O)CCS(=O)(=O)/C=C/c1ccccc1
inactive: locus YAL013W, strain DEP1, hits give low values 0.995 | [1] 0.989 | locus YCL061C, strain MRC1, hits give low values 1 | [2] 1.04 | [3] 0.984 | [4] 1 | locus YGR078C, strain PAC10, hits give low values 1.02 | [5] 0.996 | locus YHR087W, strain rtc3, hits give low values 1.01 | locus YJL187C, strain SWE1, hits give low values 0.992 | [6] 0.989 | locus YJR075W, strain HOC1, hits give low values 1 | [7] 0.979 | [8] 0.989 | locus YLR058C, strain SHM2 (second series), hits give low values 0.982 | locus YLR085C, strain ARP6, hits give low values 0.988 | [9] 1 | locus YML094W, strain GIM5, hits give low values 1.11 | locus YMR219W, strain ESC1, hits give low values 0.991 | [10] 0.955 | [11] 0.951 | locus YNL153C, strain GIM3, hits give low values 1.01 | locus YNL298W, strain CLA4 (second series), hits give low values 0.997 | locus YNL322C, strain KRE1, hits give low values 0.992 | locus YNR030W, strain Alg12, hits give low values 1.03 | locus YPL055C, strain LGE1, hits give low values 1.02 | locus YPL241C, strain CIN2, hits give low values 1.12 | locus YPR135W, strain CTF4, hits give low values 1.08

COc1cc(O)cc(/C=C/c2ccccc2)c1
inactive: [1] 0.97 | [3] 0.954 | locus YDR388W, hits give low values 0.966 | locus YER167W, strain BCK2, hits give low values 0.94 | locus YHR094C, strain hxt1, hits give low values 0.946 | locus YIL073C, strain SPO22, hits give low values 0.809 | locus YIL125W, strain kgd1, hits give low values 0.94 | locus YJL134W, strain LCB3, hits give low values 0.976 | locus YJL168C, strain set2, hits give low values 0.954 | locus YKL068W, hits give low values 0.954 | locus YLR102C, strain apc9, hits give low values 0.942 | locus YLR268W, strain sec22, hits give low values 0.909 | locus YLR371W, strain rom2, hits give low values 0.949 | locus YML016C, strain PPZ1, hits give low values 0.924 | locus YMR078C, strain ctf18, hits give low values 0.938 | locus YOL012C, strain htz1 1.06 | locus YOR316C, strain cot1, hits give low values 0.949 | locus YPR141C, strain kar3, hits give low values 0.95
active: locus YBR021W, strain FUR4, hits give low values 0.833 | locus YCL029C, strain bik1, hits give low values 0.9 | locus YDL035C, strain GPR1, hits give low values 0.665 | locus YDL074C, strain BRE1, hits give low values 0.61 | [2] 0.835 | locus YDL134C, strain PPH21, hits give low values 0.697 | locus YDL185W, strain tfp1, hits give low values 0.881 | locus YDL192W, strain arf1, hits give low values 0.692 | locus YDR101C, strain arx1, hits give low values 0.858 | locus YDR162C, strain NBP2, hits give low values 0.618 | locus YDR318W, strain mcm21, hits give low values 0.805 | locus YDR502C, strain sam2, hits give low values 0.748 | [4] 0.856 | locus YER110C, hits give low values 0.866 | locus YER155C, strain BEM2, hits give low values 0.753 | locus YGL078C, strain dbp3, hits give low values 0.765 | locus YGL086W, strain mad1, hits give low values 0.803 | locus YGL248W, strain PDE1, hits give low values 0.748 | locus YGR135W, strain pre9, hits give low values 0.713 | locus YGR252W, strain gcn5, hits give low values 0.519 | [5] 0.795 | locus YHR079C, strain IRE1 (second series), hits give low values 0.89 | locus YHR129C, strain ARP1, hits give low values 0.768 | locus YHR200W, strain rpn10, hits give low values 0.907 | locus YIL066C, strain RNR3, hits give low values 0.859 | locus YIR030C, strain dcg1, hits give low values 0.907 | locus YJL095W, strain BCK1, hits give low values 0.46 | locus YJL187C, strain SWE1 (second series), hits give low values 0.721 | [6] 0.85 | locus YKL009W, strain mrt4, hits give low values 0.742 | locus YKL085W, strain MDH1 (second series), hits give low values 0.913 | locus YKL085W, strain MDH1, hits give low values 0.913 | [7] 0.839 | locus YKR001C, strain vps1, hits give low values 0.425 | [8] 0.507 | locus YLR058C, strain SHM2, hits give low values 0.784 | [9] 0.381 | locus YLR330W, strain CHS5, hits give low values 0.715 | locus YLR342W, strain FKS1 (second series), hits give low values 0.601 | locus YLR418C, strain cdc73, hits give low values 0.456 | locus YML032C, strain rad52, hits give low values 0.795 | locus YML124C, strain tub3, hits give low values 0.914 | locus YMR223W, strain ubp8, hits give low values 0.805 | [10] 0.768 | [11] 0.59 | locus YNL067W, strain RPL9B, hits give low values 0.721 | locus YNL233W, strain BNI4, hits give low values 0.67 | locus YNL250W, strain rad50, hits give low values 0.887 | locus YNL271C, strain bni1, hits give low values 0.855 | locus YNL298W, strain CLA4, hits give low values 0.802 | locus YNL307C, strain MCK1, hits give low values 0.513 | locus YNR052C, strain pop2, hits give low values 0.855 | locus YOL147C, strain pex11, hits give low values 0.824 | locus YOR061W, strain CKA2, hits give low values 0.885 | locus YOR069W, strain VPS5, hits give low values 0.807 | locus YOR136W, strain idh2, hits give low values 0.899 | locus YOR144C, strain elg1, hits give low values 0.918 | locus YOR184W, strain ser1, hits give low values 0.666 | locus YPR119W, strain clb2, hits give low values 0.924 | locus YPR163C, strain tif3, hits give low values 0.682 | locus YPR167C, strain met16, hits give low values 0.809 | strain wtn01, hits give low values 0.789
